Source: PubChem (several laboratories)
An excerpt weighted towards active compounds, which were near 1.5% of everything screened.
CD11b adhes inh: blocks human CD11b/CD18 adhesion to fibrinogen; P05107+P11215; inhibition, % at 10 µM; K562 CD11b/CD18 adhesion to fibrinogen, ATPlite luminescence; Mn2+ added to activate the integrin; actives 0.54% (n = 93,000);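 active means primary inhibition of 50% or more at 10 µM, then 40% or more on retest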
S1P2 agonist: agonists of human S1P2 receptor. activation, % at 4.5 µM. O95136. S1P2-expressing cell line, agonist reporter read-out. actives 0.46% (n = 97,000); in the data active means activation above about 16%
GALR2 agonist: GALR2 (human) receptor agonism. O43603. GALR2-expressing cells, agonist activation read-out. activation, % (test concentration not listed). actives 0.48% (n = 140,000). AID 803; in the data active means activation above about 5%, passing the limit was not always enough
Target sequence (O43603 whole entry, looked up): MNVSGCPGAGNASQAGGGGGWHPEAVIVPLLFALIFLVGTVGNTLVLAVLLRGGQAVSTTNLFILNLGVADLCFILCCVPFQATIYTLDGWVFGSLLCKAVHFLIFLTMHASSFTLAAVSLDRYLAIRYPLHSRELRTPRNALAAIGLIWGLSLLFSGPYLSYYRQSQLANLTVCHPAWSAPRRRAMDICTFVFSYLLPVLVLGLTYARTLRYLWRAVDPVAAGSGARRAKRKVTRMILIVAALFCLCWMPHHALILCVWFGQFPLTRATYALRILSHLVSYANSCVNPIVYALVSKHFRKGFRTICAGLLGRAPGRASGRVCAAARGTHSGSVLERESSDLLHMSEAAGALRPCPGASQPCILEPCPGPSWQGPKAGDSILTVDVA
GALR2 blocker: antagonists of human galanin receptor 2 (GALR2). inhibition, % at 4 µM. AID 828. GALR2-expressing cells, antagonist mode. actives 0.39% (n = 140,000); in the data active means inhibition above about 27%;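 further: cells stimulated with galanin 1-16 at roughly its EC80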
CD11b adhes enh: enhancers of human CD11b/CD18 binding to fibrinogen; actives 0.07% (n = 93,000); P05107+P11215; AID 1499; K562 CD11b/CD18 adhesion to fibrinogen, ATPlite luminescence; activation, % at 10 µM;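 active means 10 µM primary screen giving 50% or more activity, confirmed by 40% or more on retest at that dose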
S1P2 antag: antagonists of human S1P2 receptor. O95136. cell-based S1P2 antagonist assay, inhibition at 5 uM. inhibition, % at 5 µM. actives 0.21% (n = 97,000). AID 736; in the data active means inhibition above about 45%;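 further: CRE beta-lactamase reporter cells expressing human S1P2 stimulated with S1P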
GALR2 agon conf: GALR2 (human) agonism confirmed; GALR2-expressing cells, agonist activation; activation, % at 5.6 µM; actives 10% (n = 460); AID 864; shares compounds with GALR2 agonist; in the data active means activation above about 8.4%
BLA act counter: activates beta-lactamase reporter in GALR2 agonist counterscreen. shares compounds with GALR2 agonist. CHO NFAT-bla reporter, beta-lactamase FRET activation. activation, % at 5.6 µM. actives 10% (n = 460);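 active means activation above the screen-wide mean activation plus 3 SD, cut at about 8% in these data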
Hits are given with their value; n = inactive; x = no result given.

SMILES	CD11b adhes inh	S1P2 agonist	GALR2 agonist	GALR2 blocker	CD11b adhes enh	S1P2 antag	GALR2 agon conf	BLA act counter
CCCCc1ccc(NC(=O)COc2ccc(C(=O)Nc3ccccc3OC)cc2)cc1	n	x	n	n	n	x	x	x
COC(=O)Cn1c(=NC(=O)c2nc3ccccc3s2)sc2cc(S(C)(=O)=O)ccc21	x	x	39	n	x	x	n	n
CCOc1ccc(NC(=S)NC(=O)c2c(Cl)c(C)nn2C)c([N+](=O)[O-])c1	x	x	8.6	n	x	x	n	n
CCCCOc1ccc(C(=O)NC)cc1	n	n	n	n	n	n	x	x
CCOc1ccc(NC(=O)N(CCN2CCOCC2)Cc2ccc3c(c2)CCCN3CC)cc1	x	n	n	n	x	n	x	x
Cc1cccc(C(=O)N=c2c(C#N)cc3c(=O)n4cccc(C)c4nc3n2Cc2ccco2)c1	n	n	n	n	n	n	n	8.3
CCOC(=O)/C(C#N)=C/c1ccc(OC)c(OC)c1	n	n	16	n	n	n	n	n
Cc1[nH]nc(N=CC2=C(O)CC(c3ccco3)CC2=O)c1-c1ccccc1 (stereo unspecified)	n	n	n	n	n	n	x	x
CCOC(=O)COn1c(=O)c(C)[n+]([O-])c2ccccc21	n	n	31.2	n	n	n	n	n
Nc1c(C(=O)NCCN2CCOCC2)c2nc3ccccc3nc2n1-c1ccc2c(c1)OCO2	n	x	n	n	n	x	x	x
COC(=O)C1=CN(CC2CCCO2)C=C(C(=O)OC)C1c1ccccc1C(F)(F)F (stereo unspecified)	n	n	12	n	n	n	n	n
CSc1nnc2c3cc(C)ccc3n(Cc3ccccc3)c2n1	n	x	10	n	n	x	n	n
O=C(N/N=C/c1coc2ccccc2c1=O)c1cn(-c2ccccc2)nc1-c1ccc(F)cc1	x	x	n	n	x	x	x	x
Cc1cccc(C(=O)NNC(=O)c2ccccc2)c1	x	x	n	n	x	x	x	x
O=C(/C=C/Nc1ccc(Cc2ccc(N/C=C/C(=O)C(F)(F)F)cc2)cc1)C(F)(F)F	n	x	n	n	n	x	x	x
CCOC(=O)c1cc(C(=O)OCC)c2ccccn2c1=O	n	n	15	n	n	n	n	n
COc1ccccc1Nc1nnc(SCc2cc(=O)n3cc(C)ccc3n2)s1	x	x	n	n	x	x	x	x
O=C(CCn1c(=O)c2ccccc2n(CC(=O)NCCC2=CCCCC2)c1=O)NCc1ccco1	n	n	86	n	n	n	n	n
CCc1nc(C)cn1S(=O)(=O)c1cc(C)c(OC)cc1C	n	n	n	n	n	n	x	x
COc1cc(C2=NOC(C(=O)NCc3cccs3)C2)cc(OC)c1OC (stereo unspecified)	n	n	87.9	n	n	n	n	n
O=C(Nc1ccc(O)cc1)/C(=C\c1cccs1)NC(=O)c1ccccc1	x	x	8.8	n	x	x	n	n
COC(=O)Cc1c(C)c2cc(Cl)c(OC(=O)c3ccco3)cc2oc1=O	n	n	12.7	n	n	n	n	n
COc1ccc(C2=NOC(C(=O)Nc3cc(Br)ccc3O)C2)cc1OC (stereo unspecified)	x	n	20.8	n	x	n	n	n
COc1ccc(N=CC2=C(Nc3ccc(OC)cc3)c3c(C)nn(-c4ccccn4)c3CC2)cc1	x	n	n	n	x	n	x	x
O=C(NCc1cccs1)c1ccc([N+](=O)[O-])cc1Cl	n	x	n	n	n	x	x	x
SMILES	CD11b adhes inh	S1P2 agonist	GALR2 agonist	GALR2 blocker	CD11b adhes enh	S1P2 antag	GALR2 agon conf	BLA act counter
COc1ccccc1NS(=O)(=O)c1cc(NC(=O)CNC(=O)c2ccc(C)s2)ccc1Cl	x	x	n	n	x	x	x	x
Cc1c(/C=N/n2cnnc2)c2ccccc2n1C	n	n	12	n	n	n	n	n
Cc1ccc(NC(=O)CCn2c(=O)oc3ccccc32)cc1	n	n	n	n	n	n	x	x
CCN(CC)c1ccc(/C=C/c2nc3ccccc3s2)cc1	x	n	17	n	x	66	n	n
CC1(C)CC(=O)C2=C(C1)Nc1ncnn1C2c1ccccn1 (stereo unspecified)	n	n	23.1	n	n	n	n	n
CCOC(=O)C(NC(=O)c1ccccc1)=C(C)C	n	n	n	n	n	n	n	n
Cc1c(Cl)c([N+](=O)[O-])nn1CC(=O)NC12CC3CC(CC(C3)C1)C2	n	n	38.3	n	n	n	n	n
Cc1ccc(NC(=O)CCC(=O)NNC(=O)c2ccco2)cc1C	x	n	18	n	x	n	n	n
